In the supplement of paper PMC4466140:

target: ScBbc1; test: SPOT peptide array binding signal intensity (averaged, normalized) (arbitrary units (background-subtracted, floor 0; scale differs between SH3 domains)); higher = stronger binding of the SH3 domain to the peptide
Method in brief: (§1)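 GST-fused SH3 domains from four yeast species were expressed in E. coli BL21(DE3), purified on glutathione Sepharose and incubated at 10 μg/ml overnight at 4°C in TBS-based blocking buffer on cellulose membranes carrying synthetic 15-mer peptides, with cysteines replaced by serines. Bound protein was detected with anti-GST antibody, an HRP anti-mouse secondary and luminol, then imaged and quantified with Genespotter. Binding signal is the normalized, background-subtracted spot intensity averaged over replicates, in arbitrary units that differ between domains.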

Q: Which “SPOT peptide array binding signal intensity” value does the source give for RAPPPVPKKPSSRIA here?
A: The value was 270.

target: ScBem1-D1; test: as above
Method in brief: as §1

Q: How did the “SPOT peptide array binding signal intensity” value turn out when RAPPPVPKKPSSRIA was run?
A: The value was 9.

target: ScBzz1-D1; test: as above
Method in brief: as §1

Q: With RAPPPVPKKPSSRIA as the binder, how does the “SPOT peptide array binding signal intensity” value read?
A: The value was 565.

target: ScBzz1-D2; test: as above
Method in brief: as §1

Q: How did the “SPOT peptide array binding signal intensity” value turn out when RAPPPVPKKPSSRIA was run?
A: Its value is 33.

target: ScCyk3; test: as above
Method in brief: as §1

Q: With RAPPPVPKKPSSRIA as the binder, how does the “SPOT peptide array binding signal intensity” value read?
A: Its value is 7.

target: ScFus1; test: as above
Method in brief: as §1

Q: With RAPPPVPKKPSSRIA as the binder, how does the “SPOT peptide array binding signal intensity” value read?
A: The value was 1.

target: ScHof1; test: as above
Method in brief: as §1

Q: How did the “SPOT peptide array binding signal intensity” value turn out when RAPPPVPKKPSSRIA was run?
A: The value was 1.5.

target: ScHse1; test: as above
Method in brief: as §1

Q: With RAPPPVPKKPSSRIA as the binder, how does the “SPOT peptide array binding signal intensity” value read?
A: The value was at most 0.

target: ScLsb1; test: as above
Method in brief: as §1

Q: RAPPPVPKKPSSRIA was tested. Which “SPOT peptide array binding signal intensity” value did it give?
A: The value was 452.

target: ScLsb2; test: as above
Method in brief: as §1

Q: For RAPPPVPKKPSSRIA, which “SPOT peptide array binding signal intensity” value is on record?
A: The value was 1030.

target: ScLsb3; test: as above
Method in brief: as §1

Q: For RAPPPVPKKPSSRIA, which “SPOT peptide array binding signal intensity” value is on record?
A: The value was 4390.

target: ScLsb4; test: as above
Method in brief: as §1

Q: Which “SPOT peptide array binding signal intensity” value does the source give for RAPPPVPKKPSSRIA here?
A: The value was 52.5.

target: ScMyo3; test: as above
Method in brief: as §1

Q: How did the “SPOT peptide array binding signal intensity” value turn out when RAPPPVPKKPSSRIA was run?
A: The value was 80.5.

target: ScMyo5; test: as above
Method in brief: as §1

Q: RAPPPVPKKPSSRIA was tested. Which “SPOT peptide array binding signal intensity” value did it give?
A: The value was 50.2.

target: ScNbp2; test: as above
Method in brief: as §1

Q: For RAPPPVPKKPSSRIA, which “SPOT peptide array binding signal intensity” value is on record?
A: The value was 5230.

target: ScPex13; test: as above
Method in brief: as §1

Q: With RAPPPVPKKPSSRIA as the binder, how does the “SPOT peptide array binding signal intensity” value read?
A: Its value is 869.

target: ScRvs167; test: as above
Method in brief: as §1

Q: How did the “SPOT peptide array binding signal intensity” value turn out when RAPPPVPKKPSSRIA was run?
A: Its value is 1400.

target: ScSho1; test: as above
Method in brief: as §1

Q: Which “SPOT peptide array binding signal intensity” value does the source give for RAPPPVPKKPSSRIA here?
A: The value was 2740.

target: ScSla1-D1-D2; test: as above
Method in brief: as §1

Q: For RAPPPVPKKPSSRIA, which “SPOT peptide array binding signal intensity” value is on record?
A: The value was 2100.

target: ScSla1-D3; test: as above
Method in brief: as §1

Q: With RAPPPVPKKPSSRIA as the binder, how does the “SPOT peptide array binding signal intensity” value read?
A: The value was 331.

target: SpAbp1-D1; test: as above
Method in brief: as §1

Q: For RAPPPVPKKPSSRIA, which “SPOT peptide array binding signal intensity” value is on record?
A: Its value is 2240.

target: SpBbc1; test: as above
Method in brief: as §1

Q: For RAPPPVPKKPSSRIA, which “SPOT peptide array binding signal intensity” value is on record?
A: Its value is 26.

target: SpBzz1-D1; test: as above
Method in brief: as §1

Q: For RAPPPVPKKPSSRIA, which “SPOT peptide array binding signal intensity” value is on record?
A: Its value is 2030.

target: SpBzz1-D2; test: as above
Method in brief: as §1

Q: For RAPPPVPKKPSSRIA, which “SPOT peptide array binding signal intensity” value is on record?
A: The value was 198.

target: SpCyk3; test: as above
Method in brief: as §1

Q: With RAPPPVPKKPSSRIA as the binder, how does the “SPOT peptide array binding signal intensity” value read?
A: Its value is 5.

target: SpHof1; test: as above
Method in brief: as §1

Q: How did the “SPOT peptide array binding signal intensity” value turn out when RAPPPVPKKPSSRIA was run?
A: The value was 186.

target: SpHof1-2; test: as above
Method in brief: as §1

Q: Which “SPOT peptide array binding signal intensity” value does the source give for RAPPPVPKKPSSRIA here?
A: Its value is 20.2.

target: SpHof1-3; test: as above
Method in brief: as §1

Q: For RAPPPVPKKPSSRIA, which “SPOT peptide array binding signal intensity” value is on record?
A: The value was 372.

target: SpHse1; test: as above
Method in brief: as §1

Q: How did the “SPOT peptide array binding signal intensity” value turn out when RAPPPVPKKPSSRIA was run?
A: The value was 126.

target: SpLsb1; test: as above
Method in brief: as §1

Q: How did the “SPOT peptide array binding signal intensity” value turn out when RAPPPVPKKPSSRIA was run?
A: The value was 1720.

target: SpLsb4; test: as above
Method in brief: as §1

Q: With RAPPPVPKKPSSRIA as the binder, how does the “SPOT peptide array binding signal intensity” value read?
A: Its value is 1110.

target: SpMyo1; test: as above
Method in brief: as §1

Q: How did the “SPOT peptide array binding signal intensity” value turn out when RAPPPVPKKPSSRIA was run?
A: The value was 151.

target: SpNbp2; test: as above
Method in brief: as §1

Q: Which “SPOT peptide array binding signal intensity” value does the source give for RAPPPVPKKPSSRIA here?
A: The value was 48.5.

target: SpPex13; test: as above
Method in brief: as §1

Q: How did the “SPOT peptide array binding signal intensity” value turn out when RAPPPVPKKPSSRIA was run?
A: Its value is at most 0.

target: SpRvs167; test: as above
Method in brief: as §1

Q: With RAPPPVPKKPSSRIA as the binder, how does the “SPOT peptide array binding signal intensity” value read?
A: Its value is 1860.

target: SpSla1-D1-D2; test: as above
Method in brief: as §1

Q: For RAPPPVPKKPSSRIA, which “SPOT peptide array binding signal intensity” value is on record?
A: The value was 576.

target: SpSla1-D3; test: as above
Method in brief: as §1

Q: With RAPPPVPKKPSSRIA as the binder, how does the “SPOT peptide array binding signal intensity” value read?
A: The value was at most 0.
